M1 PAM: positive allosteric modulators of human M1 muscarinic receptor. activation, % at 3 µM. 360,000 compounds, 0.088% hits. CHO-K1 hM1, Fluo-8 calcium fluorescence, ACh EC20; 0% = ACh EC20, 100% = maximal ACh. P11229; in the data active means activation above about 19%, passing the limit was not always enough
Target sequence (P11229 whole entry, looked up): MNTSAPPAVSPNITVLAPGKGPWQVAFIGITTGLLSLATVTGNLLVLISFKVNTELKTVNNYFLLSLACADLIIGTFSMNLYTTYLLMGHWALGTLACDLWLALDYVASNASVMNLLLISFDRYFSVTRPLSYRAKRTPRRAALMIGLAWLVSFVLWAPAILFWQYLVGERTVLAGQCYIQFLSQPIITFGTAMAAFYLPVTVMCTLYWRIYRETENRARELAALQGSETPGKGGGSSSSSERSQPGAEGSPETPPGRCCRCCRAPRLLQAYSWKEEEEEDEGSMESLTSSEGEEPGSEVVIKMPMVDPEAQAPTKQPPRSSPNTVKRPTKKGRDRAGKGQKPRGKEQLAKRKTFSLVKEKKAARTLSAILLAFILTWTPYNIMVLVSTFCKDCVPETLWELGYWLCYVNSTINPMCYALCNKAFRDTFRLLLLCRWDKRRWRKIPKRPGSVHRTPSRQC
M1 PAM parental: M1 PAM counterscreen hit in parental CHO-K1 cells; ATP EC20, Fluo-8 calcium fluorescence; 0% at ATP EC20, 100% at ATP max; 360,000 compounds, 0.02% hits; activation, % at 3 µM;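 active means activation above the run cutoff, the mean activation of all test compounds plus 3 SD, cut at about 40% in these data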;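 further: peak over basal fluorescence ratio in a 140 s read after ATP addition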
CHO-K1 Ca ag: counter-screen for M1 agonists: effect in parental CHO-K1 cells | AID 602248 | Fluo-8 calcium fluorescence; scaled to maximal ATP response, vehicle zero | activation, % at 3 µM | 360,000 compounds, 0.48% hits; in the data active means activation above about 15%;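 further: untransfected CHO-K1 host cells lacking M1 receptor as counterscreen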
CHO-K1 Ca antag: M1 antagonist counterscreen hit in parental CHO-K1 cells; ATP-induced calcium, Fluo-8 fluorescence; inhibition, % at 3 µM; 360,000 compounds, 0.6% hits; AID 602250;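 active means inhibition above a per-plate cutoff, the plate's mean sample inhibition plus 3 SD, cut at about 24% in these data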
M1 ag: agonists of human M1 muscarinic receptor | activation, % at 3 µM | 360,000 compounds, 0.33% hits | AID 588814 | CHO-K1 hM1, Fluo-8 calcium fluorescence, agonist mode; 0% DMSO, 100% acetylcholine EC100 | P11229;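 active means activation above the run's mean compound activation plus 3 SD, cut at about 16% in these data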;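 further: peak over basal fluorescence ratio within a 140 s kinetic read after compound addition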
M1 antag: human CHRM1 antagonism; P11229; inhibition, % at 3 µM; AID 588852; 360,000 compounds, 1.3% hits; CHO-K1 hM1, Fluo-8 calcium fluorescence, ACh EC80 antagonist;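 active means percent inhibition above its own plate's cutoff, namely the mean of that plate's compound wells plus 3 SD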;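 further: peak over basal fluorescence ratio during 140 s after agonist addition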
Hits are given with their value; i = inactive; ! = not active in a repeat. Sampled rows, rich in hits. Any-hit rate of the full collection: about 2.4%.

SMILES	M1 PAM	M1 PAM parental	CHO-K1 Ca ag	CHO-K1 Ca antag	M1 ag	M1 antag
CCC(C)N1C(=O)NC(=O)C2(Cc3c(ccc4ccccc34)N(C)C2)C1=O (configuration not stated)	i	i	i	i	i	44
COC(=O)C1=C(c2cc3ccccc3s2)C[C@@H]2CC[C@H]1N2C(=O)NCCS(C)=O (some centres not stated)	i	i	i	i	i	i
Cc1ccccc1OCCCn1cc(C(=O)C(=O)N2CCOCC2)c2ccccc21	i	i	i	i	i	i
CCOC(=O)C(O)(c1ccc(NC(=O)Oc2ccccc2)cc1)C(F)(F)F (configuration not stated)	i	i	i	i	i	i
CCCCCSc1cc(OC)c(CCNC)cc1OC	i	i	i	i	i	36
COc1ccc(CCNCC2CCCO2)cc1 (configuration not stated)	i	i	i	i	i	i
COc1ccccc1N1CCN(Cc2cccc(OC)c2O)CC1	i	i	i	i	i	i
COc1cc(C)c(CNCCc2c[nH]c3ccccc23)cc1C	i	i	16.0	i	i	i
OCC[N+]12CCC(CC1)C(C(O)(c1ccccc1)c1ccccc1)C2 (configuration not stated)	i	i	i	i	i	i
COC(=O)C(O)(c1ccc(NC(=S)NC(=O)c2ccc(Cl)cc2Cl)c(C)c1)C(F)(F)F (configuration not stated)	i	i	i	i	i	i
COC(=O)c1ccc(N2CCN(C)CC2)c([N+](=O)[O-])c1	i	i	19.2	i	i	i
CCC(C)n1c(O)c(C=NC(C)c2ccccc2)c(=O)[nH]c1=S (configuration not stated)	i	i	i	i	i	i
O=C(COc1ccc(Cl)cc1)NC1CN2CCC1CC2 (configuration not stated)	i	i	i	i	i	45
CCN(CC)CCC(=O)O[C@H]1CC[C@]2(C)C3CC[C@@]4(C)C(CC[C@]4(C)O)C3CC[C@H]2C1 (some centres not stated)	i	i	i	i	i	49.6
CCOCC1(CCc2ccccc2)C(=O)NC(=S)NC1=O	i	i	i	i	i	i
Clc1cc(I)cc(Cl)c1NC1=NCCN1	i	i	i	i	i	i
CCOC(=O)C(O)(c1ccc(NC(=S)NC(=O)c2ccc(Cl)cc2Cl)c(C)c1)C(F)(F)F (configuration not stated)	i	i	i	i	22	49
CC(=O)O[C@H]1CC[C@@]2(C)[C@H](C1)C(=O)C[C@H]1[C@@H]3CC[C@@H]4[C@@H](CN5C[C@@H](C)CC[C@H]5[C@@]4(C)O)[C@@H]3C[C@@H]12	i	i	i	i	i	100
Cc1ccc(S(=O)(=O)N[C@@H](CCCCN)C(=O)CCl)cc1	i	i	i	i	i	i
CN1CCN(c2ccc([N+](=O)[O-])cc2Cl)CC1	i	i	i	i	i	i
CCCCCCCSc1cc(OC)c(CCNC)cc1OC	i	i	i	i	i	i
CCN(CC)c1ccc(C=C2C(=O)N(C)C(=S)N(C)C2=O)o1	i	i	i	i	i	i
COC(=O)C(O)(c1ccc(NC(=O)NC2CCCCC2)cc1)C(F)(F)F (configuration not stated)	i	i	i	i	i	i
CC[N+](CC)(CC)CCCOC(=O)C(O)(c1ccccc1)C1CCCCC1 (configuration not stated)	i	i	i	i	i	99
COc1ccc(S(=O)(=O)N2Cc3ccccc3-n3nncc3C2)cc1	i	i	i	i	i	i
SMILES	M1 PAM	M1 PAM parental	CHO-K1 Ca ag	CHO-K1 Ca antag	M1 ag	M1 antag
CCC[N+]12CCC(CC1)C(=C(c1ccccc1)c1ccccc1)C2	i	i	i	i	i	98.9
CN(C)c1ccc(/C=C/c2cc[n+](C)c3ccccc23)cc1	i	i	i	i	i	29.8!
O=C(Cc1c(Cl)cccc1Cl)N1CCN(Cc2ccccc2)CC1	i	i	i	i	i	i
CC1OC(C[N+](C)(C)C)CC1O (configuration not stated)	i	i	i	i	113.8	88.0
S=C(NCCc1ccccc1)N1Cc2cc(Br)ccc2-n2nncc2C1	i	i	i	27	i	i
COCCNC(=O)N1[C@H]2CC[C@@H]1C(C(=O)OC)=C(c1cccc(C#N)c1)C2	i	i	i	i	i	i
C[N+]1(CC2COC(c3ccco3)O2)CCCCC1 (configuration not stated)	i	i	i	i	i	i
C[C@H]1OC[C@@H](C[N+](C)(C)C)O1	i	i	i	i	121.4	82.9
Cc1cc(C)cc(N2C(=O)NC(=O)/C(=C\c3cccn3-c3ccc(Cl)cc3)C2=O)c1	i	i	i	i	i	i
NCC(=O)c1ccccc1	i	i	i	i	i	i
O=C(Nc1cccc(Cl)c1)N1C[C@H]2C[C@@H](C1)c1cccc(=O)n1C2	i	i	i	i	i	i
COC(=O)C(O)(c1ccc(NC(=S)NC(=O)c2ccc(Cl)cc2Cl)cc1)C(F)(F)F (configuration not stated)	i	i	i	i	21	i
Fc1ccc(CCNCc2ccc(Br)cc2)cc1	i	41	i	i	i	i
COc1ccc(N2C(=O)/C(=C/c3ccc(N(C)C)o3)C(=O)NC2=S)cc1	i	i	i	i	i	i
CC(C)Cc1[nH]c(=O)c(C#N)c2c1CCC2	i	i	i	i	i	i
S=C(NCCc1ccccc1)N1Cc2ccc(Br)cc2-n2nncc2C1	i	i	i	i	i	i
c1ccc(C2CN3CCC2CC3)cc1 (configuration not stated)	i	i	i	i	i	41.2
OC(c1ccccc1)(c1ccccc1)C1CN2CCC1CC2 (configuration not stated)	i	i	i	i	i	98.1
CN1CCN(CC(=O)Nc2ccc(Cl)cc2C(=O)c2ccccc2)CC1	i	i	i	i	i	i
CC(=O)N1N=C(c2cccnc2)OC1c1ccccc1Cl (configuration not stated)	i	i	16	i	i	i
Brc1ccc2c(c1)C(OC1CN3CCC1CC3)c1ccccc1CS2 (configuration not stated)	i	i	i	i	i	101
COc1cccc(C2CCN(C)C2)c1 (configuration not stated)	i	i	i	i	29.0	i
CCCC[N+]12CCC(CC1)C(=C(c1ccccc1)c1ccccc1)C2	i	i	i	i	i	99.4

Bioassay records as filed in PubChem BioAssay.
